Our source for the inhibition of ligand binding values is PubChem BioAssay AID1211 (NMMLSC, 2008).

The experiment deals with Estrogen receptor (Homo sapiens) (UniProt P03372). In words: displacement of fluorescent estrogen from ERalpha – cell-based, Cos7 ERalpha-GFP, flow cytometry, primary screen (AID 1211).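 Also: 0% = DMSO vehicle wells and 100% = no E2-Alexa633 signal left.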 Particulars: fluorescent ligand competition, stronger effect = higher value. (In flow cytometry, cells or beads pass a laser one at a time.)

Each structure is given as a SMILES string. Calls of active or inactive are those of the source. No rule for the calls is given here.

Sequence of Estrogen receptor (Homo sapiens) (P03372 whole entry, looked up): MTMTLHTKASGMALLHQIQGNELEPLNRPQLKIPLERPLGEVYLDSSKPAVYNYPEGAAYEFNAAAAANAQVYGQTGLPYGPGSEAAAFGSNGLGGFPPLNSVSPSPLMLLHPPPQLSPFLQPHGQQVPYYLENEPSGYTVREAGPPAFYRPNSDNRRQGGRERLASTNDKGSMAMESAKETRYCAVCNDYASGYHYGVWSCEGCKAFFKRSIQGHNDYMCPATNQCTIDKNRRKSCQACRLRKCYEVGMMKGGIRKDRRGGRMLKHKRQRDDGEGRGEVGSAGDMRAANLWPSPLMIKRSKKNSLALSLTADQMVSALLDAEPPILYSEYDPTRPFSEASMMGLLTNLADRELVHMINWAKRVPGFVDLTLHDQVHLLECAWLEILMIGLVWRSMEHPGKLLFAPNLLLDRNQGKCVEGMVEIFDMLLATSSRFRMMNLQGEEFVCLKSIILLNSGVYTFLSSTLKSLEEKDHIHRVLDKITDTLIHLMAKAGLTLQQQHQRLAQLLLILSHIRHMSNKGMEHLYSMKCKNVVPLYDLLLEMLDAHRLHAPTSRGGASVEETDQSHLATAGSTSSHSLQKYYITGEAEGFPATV

Regarding `O=C(Nc1nc(-c2nc3ccccc3s2)cs1)C1COc2ccccc2O1` (centres undefined), the inhibition of ligand binding by setting is: (at 10 µM) 33% (inactive); (binding inhibition, at 0.1 µM) 11%.
Consider `Cc1ccc(C(=O)ONc2ccc(N=NC(=O)c3ccccc3O)cc2)cc1`, for which the inhibition of ligand binding is 39% (inactive) (at 10 µM) and 37% (binding inhibition, at 0.1 µM).
Consider `O=C(CSc1nnnn1-c1ccccc1)Nc1nsc(-c2ccc(Cl)cc2)n1`, for which the inhibition of ligand binding runs as follows: (at 10 µM) 47% (inactive); (binding inhibition, at 0.1 µM) 8%.
Consider `CCOC(=O)Cn1cnc2sc3c(c2c1=O)CCC3`, for which the inhibition of ligand binding is 23% (inactive) (at 10 µM) and 13% (binding inhibition, at 0.1 µM).
On to `O=C(NNC(=O)c1ccc(SCC2CCCO2)c([N+](=O)[O-])c1)c1ccc(Cl)c([N+](=O)[O-])c1` (centres undefined), for which the inhibition of ligand binding is, setting by setting: (at 10 µM) 35% (inactive); (binding inhibition, at 0.1 µM) 45%.
As for `Cc1oc2cc(O)ccc2c(=O)c1Oc1ccccc1`, the inhibition of ligand binding reads like this: (at 10 µM) 58% (active); (binding inhibition, at 0.1 µM) 93%.
For the molecule `Cn1nnnc1SCC(=O)Nc1nc(-c2ccccc2)c(-c2ccccc2)o1`, the inhibition of ligand binding is 45% (inactive) (at 10 µM) and 7% (binding inhibition, at 0.1 µM).
Take `COC(=O)C1=C(O)/C(=C\c2ccc(CNC(=O)C(=O)Nc3ccc(C)c(C)c3)o2)N=C1C`: the inhibition of ligand binding is, setting by setting: (at 10 µM) 32% (inactive); (binding inhibition, at 0.1 µM) 31%.
For `O=C(NCc1ccco1)c1cc2cc3ccc(Cl)cc3nc2o1` the same measures were 49% (inactive) and 30%.
Regarding `Oc1ccc(/C=C/c2nc(-c3ccccc3O)n(-c3ccccc3)n2)cc1`, the inhibition of ligand binding is 11% (inactive) (at 10 µM) and 58% (binding inhibition, at 0.1 µM).
Consider `CCc1ccc(NC(=O)c2noc3c2CCC3)cc1`, for which the inhibition of ligand binding runs as follows: (at 10 µM) 2% (inactive); (binding inhibition, at 0.1 µM) 9%.
On to `CC1(C)Cc2c(sc3c4nnnn4c4nnnn4c23)CO1`, for which the inhibition of ligand binding (at 10 µM) was 12% (inactive) and the inhibition of ligand binding (binding inhibition, at 0.1 µM) turned out to be 21%.
On to `CC(C)c1ccc2c(c1)[C@H]1OCC[C@H]1[C@@H](c1cccs1)N2`, for which the inhibition of ligand binding (at 10 µM) was 0% (inactive) and the inhibition of ligand binding (binding inhibition, at 0.1 µM) amounted to 20%.
Turning to `Nc1ccc2nc(-c3ccc(N)c(Cl)c3)[nH]c2c1`, the inhibition of ligand binding (at 10 µM) was 31% (inactive) and the inhibition of ligand binding (binding inhibition, at 0.1 µM) was 12%.
On the same counts, the results for `Nc1ccc2oc(-c3ccccc3Cl)cc(=O)c2c1O` are 46% (inactive) and 30%.
Turning to `CCc1oc2ccccc2c1C(=O)c1cc(Br)c(O)c(Br)c1`, the inhibition of ligand binding is 0% (inactive) (at 10 µM) and 20% (binding inhibition, at 0.1 µM).
On the same counts, the results for `O=S(=O)(c1cccc(-c2cn3cccnc3n2)c1)N1CCCCCC1` are 25% (inactive) and 48%.
For `CC(C)(C)OC(=O)N1CCN(c2ccc(NC(=O)Cn3nnc(-c4ccccc4)n3)cc2)CC1`, the inhibition of ligand binding was 37% (inactive) (at 10 µM) and 24% (binding inhibition, at 0.1 µM).
In the case of `O=C1C(c2ccnc3ccccc23)=C(O)c2ccccc21`, the inhibition of ligand binding was 26% (inactive) (at 10 µM) and 28% (binding inhibition, at 0.1 µM).
As to `Oc1ccc(C2=Nn3c(nnc3-c3ccco3)SC2)cc1O`, the inhibition of ligand binding was 32% (inactive) (at 10 µM) and 27% (binding inhibition, at 0.1 µM).
For `CCc1ccc2[nH]c(=O)c(C3C(C#N)=C(N)Oc4c3ccc3cccnc43)cc2c1` (centres undefined) the same measures were 30% (inactive) and 37%.
Take `Cc1cc(=O)[nH]c(SCC(=O)NCc2ccco2)n1`: the inhibition of ligand binding is 19% (inactive) (at 10 µM) and 8% (binding inhibition, at 0.1 µM).
For the molecule `Cc1nn(-c2ccccc2)c(/N=C/c2ccc(O)cc2)c1-c1ccccc1`, the inhibition of ligand binding by setting is: (at 10 µM) 77% (active); (binding inhibition, at 0.1 µM) 50%.
On the same counts, the results for `Cc1ccc2[nH]c(=O)c(-c3nc4ccccn4c3NCc3ccco3)cc2c1` are 23% (inactive) and 16%.
For `COc1ccccc1-c1nnc2n1N=C(c1ccc(O)c(O)c1)CS2` the same measures were 46% (inactive) and 10%.
On to `CCOc1cc(N2CCOCC2)c(OCC)cc1NC(=O)c1cc(-c2ccco2)nc2ccccc12`, for which the inhibition of ligand binding is, setting by setting: (at 10 µM) 24% (inactive); (binding inhibition, at 0.1 µM) 4%.
For the molecule `COC(=O)c1c(-c2ccncc2)csc1NC(=O)c1ccoc1C`, the inhibition of ligand binding by setting is: (at 10 µM) 41% (inactive); (binding inhibition, at 0.1 µM) 25%.
For the molecule `COC(=O)c1[nH]c2ccc(C)cc2c1NC(=O)CN1CCCc2ccccc21`, the inhibition of ligand binding was 49% (inactive) (at 10 µM) and 9% (binding inhibition, at 0.1 µM).
Turning to `O=C(OCC(=O)N1CCN(C(=O)c2ccco2)CC1)c1cc(-c2ccco2)nc2ccccc12`, the inhibition of ligand binding was 34% (active) (at 10 µM) and 77% (binding inhibition, at 0.1 µM).
For the molecule `CCc1ccc(-c2nn(-c3ccccc3)cc2CSC(=N)N)cc1`, the inhibition of ligand binding runs as follows: (at 10 µM) 22% (inactive); (binding inhibition, at 0.1 µM) 45%.
For the molecule `Cc1nn(-c2ccccc2)c2sc(C(=O)c3c(N)n(C)c(=O)n(C)c3=O)cc12`, the inhibition of ligand binding by setting is: (at 10 µM) 0% (inactive); (binding inhibition, at 0.1 µM) 16%.
As to `N#Cc1c(NCCN)nc(NCc2ccccc2)c2c1CCN(Cc1ccccc1)C2`, the inhibition of ligand binding is 65% (inactive) (at 10 µM) and 15% (binding inhibition, at 0.1 µM).
In the case of `Cc1ccccc1Nc1nnc(SCC(=O)NC(=O)NCc2ccco2)s1`, the inhibition of ligand binding reads like this: (at 10 µM) 63% (inactive); (binding inhibition, at 0.1 µM) 50%.
Take `CCOC(=O)C1=C(O)/C(=C\c2ccc(CNC(=O)C(=O)Nc3ccccc3)o2)N=C1C`: the inhibition of ligand binding (at 10 µM) is 24% (inactive) and the inhibition of ligand binding (binding inhibition, at 0.1 µM) turned out to be 19%.
As for `Cc1snc2sc(C(=O)c3ccc(Br)cc3)c(N)c12`, the inhibition of ligand binding is 48% (inactive) (at 10 µM) and 29% (binding inhibition, at 0.1 µM).
As for `CSc1ccccc1NC(=O)c1noc2c1CCC2`, the inhibition of ligand binding (at 10 µM) is 56% (inactive) and the inhibition of ligand binding (binding inhibition, at 0.1 µM) is 26%.
Turning to `NC(=O)c1c(NC(=O)c2cc3ccccc3o2)sc2c1CCC2`, the inhibition of ligand binding by setting is: (at 10 µM) 43% (inactive); (binding inhibition, at 0.1 µM) 5%.
On the same counts, the results for `CCOC(=O)c1sc(NC(=O)c2ccc3ncsc3c2)nc1C` are 33% (inactive) and 36%.
As to `Cc1ccc(-c2nn3c(C)nnc3s2)cc1NC(=O)COc1ccc(Cl)cc1`, the inhibition of ligand binding by setting is: (at 10 µM) 38% (inactive); (binding inhibition, at 0.1 µM) 42%.
Consider `FC(F)(F)c1ccc2c(c1)C1C=CCC1C(c1ccncc1)N2` (centres undefined), for which the inhibition of ligand binding reads like this: (at 10 µM) 61% (inactive); (binding inhibition, at 0.1 µM) 27%.
On the same counts, the results for `COc1cccc(-n2nnnc2SCC(=O)Nc2ccc(C(C)=O)cc2)c1` are 38% (inactive) and 45%.
Regarding `O=C(c1cc2c(s1)CCC2)N1CCN(c2ccccc2)CC1`, the inhibition of ligand binding was 16% (active) (at 10 µM) and 70% (binding inhibition, at 0.1 µM).
